The list is not random: actives were taken first. Their share in the collection is about 12%.
G9a block = inhibitors of human histone lysine methyltransferase G9a | G9a H3K9 monomethylation, AlphaScreen, 2 h | Potency, µM (top dose mostly 102 µM), for the others: top-dose activity, negative = inhibition, hits mostly inhibitors | 8.8% of 350,000 active | AID 504332; further: on the % scale 0 is the no-effect control and ±100 the full control effect; nearly all actives have a fitted effect of over 75% in size
Target sequence (Q96KQ7 913-1193 limits assumed): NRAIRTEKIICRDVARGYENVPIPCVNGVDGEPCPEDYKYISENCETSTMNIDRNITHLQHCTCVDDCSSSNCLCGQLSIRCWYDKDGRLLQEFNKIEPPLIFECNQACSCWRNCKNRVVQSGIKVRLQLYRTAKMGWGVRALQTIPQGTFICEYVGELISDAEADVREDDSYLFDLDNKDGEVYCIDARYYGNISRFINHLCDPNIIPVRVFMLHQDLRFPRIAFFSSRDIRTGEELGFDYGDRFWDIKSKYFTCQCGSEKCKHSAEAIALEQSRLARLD
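AlphaScreen read-out: biotin-H3K9 peptide (500 nM) methylation by 20 nM enzyme with 20 uM SAM, 2 h at room temperature after 15 min compound preincubation; anti-monomethyl H3K9 antibody plus donor/acceptor beads, 10 min dark.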
L3MBTL1 inh = L3MBTL1 (human) inhibition; Q9Y468; AlphaScreen L3MBTL1–H3K9me1 peptide binding; Potency, µM (top dose mostly 57.1 µM), for inactives: at the highest dose activity, negative = inhibition, actives largely listed as inhibitors; 0.66% of 230,000 active; AID 485360; further: on the % scale 0 is the no-effect control and ±100 the full control effect; nearly all actives have a fitted effect of over 60% in size
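L3MBTL1 (50 nM) pre-complexed 30 min with biotinylated H3(1-15)K9me1 peptide (75 nM), then compounds added for 30 min at room temperature; AlphaScreen streptavidin donor/nickel chelate acceptor beads (10 ug/mL final) read after 30 min dark incubation.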
HP1b chromo inh = blocks HP1-beta chromodomain binding to methylated histone tails. P83916. AlphaScreen HP1-beta / biotin-H3K9me3 peptide binding. Potency, µM (titrated, usually from 114 µM), for the others: top-dose activity change, negative = inhibition, most hits filed as inhibitors. 0.56% of 390,000 active. AID 540317; further: nearly all actives have a fitted effect of over 70% in size
Target sequence (P83916 whole entry, looked up): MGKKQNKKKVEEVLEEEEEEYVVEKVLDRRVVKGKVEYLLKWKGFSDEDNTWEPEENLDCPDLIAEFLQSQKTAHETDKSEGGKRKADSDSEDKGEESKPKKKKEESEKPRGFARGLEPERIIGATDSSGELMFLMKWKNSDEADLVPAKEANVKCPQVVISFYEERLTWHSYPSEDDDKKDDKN
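HP1-beta protein (50 nM final) preincubated 30 min at room temperature with biotinylated H3(1-18)K9me3 peptide (50 nM) in PBS pH 7.4, 0.01% Tween-20, then compound added for 30 min. AlphaScreen streptavidin donor/nickel chelate acceptor beads (10 ug/mL final), 30 min dark, luminescence read.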
BAZ2B block = BAZ2B (human) inhibition. Potency, µM (doses to about 114 µM), inactives show at the top dose activity change, negative = inhibition, actives largely listed as inhibitors. AlphaScreen BAZ2B-H3K14Ac peptide displacement. AID 504333. Q9UIF8. 4.4% of 360,000 active; further: on the % scale 0 is the no-effect control and ±100 the full control effect; nearly all actives have a fitted effect of over 60% in size
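AlphaScreen luminescence quantifies BAZ2B engagement of H3K14Ac peptide; the protein and biotinylated peptide are both at 50 nM final, buffer PBS pH 7.4 with 0.01% Tween-20, all steps at room temperature.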
JMJD2A Tudor = JMJD2A Tudor domain (human) inhibition; O75164; AlphaScreen JMJD2A-Tudor / H3K4me3 peptide binding; Potency, µM (highest dose often 114 µM), for inactives: at the highest dose activity change, negative = inhibition, hits mostly inhibitors; 4.4% of 390,000 active; AID 504339; further: on the % scale 0 is the no-effect control and ±100 the full control effect; nearly all actives have a fitted effect of over 50% in size
Sfp inh = Sfp phosphopantetheinyl transferase inhibition; Q9F4F7; Biochemical Sfp PPTase activity, qHTS; Potency, µM, inactives show largest response in the series, negative = inhibition, hits mostly inhibitors; 3.5% of 310,000 active; AID 1490;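 further: the enzyme is Sfp with the accession as filed and its product quenches rhodamine fluorescence; 0% = enzyme reaction without inhibitor and -100% = no enzyme wells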
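Sfp 15 nM + cpd, 15 min RT; start w/ rhodamine-CoA 5 uM, BHQ-2-YbbR 12.5 uM (final); 50 mM Hepes pH 7.6, 10 mM MgCl2, 0.01% NP-40, 0.01% BSA; read 525/598 nm at 0 and 30 min.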
* = called active by the depositor; ? = inconclusive; / = no result shown; [ ] = another dose, or the depositor's remark. The call rests on the fitted dose curve; in most records, active means well fitted curve in the direction sought with a large enough effect; inconclusive means small, poorly fitted or top-dose-only effect, or another doubt; inactive means no such curve, though single readings can be large; an effect the other way counts as inactive or inconclusive. Potency means the concentration at half of the fitted maximal effect.

SMILES	G9a block	L3MBTL1 inh	HP1b chromo inh	BAZ2B block	JMJD2A Tudor	Sfp inh
Cc1ccc(-c2ccc(=O)n(CCC(=O)N3CCN(c4cccc(C)c4)C(C)C3)n2)cc1 (stereo not drawn)	?	/	24%	?	-27%	-6%
COc1ccc(-n2nc3c(c2NC(=O)C24CC5CC(CC(C5)C2)C4)CS(=O)C3)cc1 (stereo not drawn)	79µM*	/	36%	-5%	-12%	-13%
COc1cccc(/C=N/N2CCN(C)CC2)c1	-8%[59 µM]	12%	3%	-5%	-26%	10%
CCCOc1ccc2c(c1)C(=NN=C(N)N)c1cc(OCCC)ccc1-2	?	/	?	40µM*	28µM*	?
CCCCNc1ccc2c(c1)C1CC2CCN1C(=O)OCc1ccccc1 (stereo not drawn)	/	/	-18%	/	25µM*	/
CC1CC(=O)N(c2ccc(N(C)Cc3ccccc3)c([N+](=O)[O-])c2)C1=O (stereo not drawn)	-48%	/	8%	11µM*	-10%	-28%
CSc1ccccc1C(=O)C1CCCN(C(=O)c2cncs2)C1 (stereo not drawn)	-19%	/	17%	-17%	20µM*	11%
CC(C)c1ccc(NC(=O)C2CCN(C(=O)[C@@H]3Cc4ccccc4CN3)CC2)cc1	/	/	16%	-22%	-21%	0%
CCn1c(SCC(=O)NC2=NCCS2)nnc1C(C)NC(=O)c1ccc(Cl)cc1 (stereo not drawn)	-23%	/	17%	-5%	-18%	13%
Cc1ccccc1NC(=S)NCCc1ccccc1	?	-6%	21%	?	1%	8%
O=C(O)c1ccc2nc(-c3ccccc3)c(-c3ccccc3)nc2c1	12%[59 µM]	-4%	28%	6%	-7%	26%
COCCn1c(C)c(C)c(S(=O)(=O)c2ccccc2)c1N	35µM*	/	50%	?	-15%	-17%
CC(C)Nc1nc(NC(N)=S)nc(NC(C)C)n1	2.5µM*	-7%	25%	0%	-7%	-3%
Cc1sc2nc(CSC(C)C(=O)NC3(C#N)CCCCC3)[nH]c(=O)c2c1C (stereo not drawn)	45µM*	2%	22%	-11%	-3%	/
O=C1C=C(Nc2ccccc2O)c2ccccc2C1=O	45µM*	-24%	-38%	45µM*	?	?
N#CCC(=O)N/N=C/c1c(-c2ccccc2)n(-c2ccccc2)c2ccccc12	15%	/	15%[57 µM]	-29%	-6%	56µM*
O=C(NCc1ccccc1Cl)c1nnc(Cc2ccc(Cl)cc2)o1	12%[59 µM]	/	39%	0%	-2%	/
COc1ccccc1-c1c(C(F)(F)F)oc2cc(OC(=O)c3ccc([N+](=O)[O-])cc3)ccc2c1=O	25µM*	10%	?	?	?	11%
Cc1sc2nc(CSCC(=O)Nc3ccccc3C#N)[nH]c(=O)c2c1C	?	-12%	-6%	7%	-17%	79µM*
O=C(c1ccco1)N1CCN(C/C=C/c2ccccc2)CC1	56µM*	0%	0%	4%	-14%[11.4 µM]	-3%
Cc1c(C(=O)NCCCN2CCOCC2)oc2ccc(S(=O)(=O)N3CCOCC3)cc12	-8%	/	-26%	14%	-25%	13%
COc1cc(CN(C)CCc2ccccn2)cc(OC)c1OC	?	-10%	?	20µM*	7.9µM*	-96%
Cn1c(-[n+]2c(-c3ccccc3)cc(-c3ccccc3)cc2-c2ccccc2)nc2cc([N+](=O)[O-])ccc21	1.8µM*	-14%	17%	40µM*	-10%	22µM*
CC1O[C@@H](O[C@H]2C(Oc3cc(O)c4c(=O)cc(-c5ccc(O)cc5)oc4c3)OC(CO)C(O)C2O)C(O)C(O)C1O (stereo partly drawn)	/	/	/	/	/	3%
C=CCSc1nc(-c2ccc3c(c2)OCO3)cc(C(F)(F)F)c1C#N	/	3%	54%	36%	3%	18µM*
SMILES	G9a block	L3MBTL1 inh	HP1b chromo inh	BAZ2B block	JMJD2A Tudor	Sfp inh
CCOc1cc(/C=N/Nc2ccccc2Cl)ccc1OCC(=O)O	10µM*	?	?	?	-26%	-24%
Clc1ccc(C2Nc3cccc4cccc(c34)N2)cc1	35µM*	-25%	-19%	?	?	?
CC(CCN1CCOCC1)c1ccccc1 (stereo not drawn)	11µM*	7%	?	?	22µM*	-17%
COc1ccc(COC(=O)CCc2cc(OC)c(OC)c(OC)c2)cc1F	/	/	28%[57 µM]	/	?	/
CN(C)CCNC(=O)CN1C(=O)COc2ccc(S(=O)(=O)N3CCCC3)cc21	-10%[59 µM]	/	33%	-1%	9%	/
COc1cc(NC(=O)c2ccc(N3CC4CC(C3)c3cccc(=O)n3C4)c(NC(=O)c3ccncc3)c2)cc(OC)c1OC (stereo not drawn)	?	/	20%	-6%	-3%	1%
CC(=O)c1ccc(NC(=O)c2nc(-c3ccc(Cl)cc3)n3c2CCCCC3)cc1	?	/	11%	?	?	/
O=C1SC(Cc2ccccc2)C(=O)N1c1ccccc1 (stereo not drawn)	-3%[59 µM]	1%	7%	4%	3%	20%
COc1ccc(CCN(C)Cc2c(O)ccc3ccccc23)cc1OC	8.9µM*	/	-17%	-7%	50µM*	7%
O=C1CC(=O)Nc2cc(S(=O)(=O)N3CCN(c4ccc([N+](=O)[O-])cc4)CC3)ccc2N1	13µM*	/	44%	50µM*	29%	5%
NS(=O)(=O)c1ccc(-c2ccc(/C=C3\C(=O)Nc4cc(Cl)ccc43)o2)cc1	11µM*	-3%	10%	56µM*	-30%	?
O=C(CN1CCN(CC(=O)Nc2cccc(F)c2)CC1)NCC1(N2CCOCC2)CCCCC1	-8%[12.7 µM]	5%	19%	-1%	-6%	/
COc1ccc(-c2cc(C3C4C=CCC(C)C4C(=O)N3Cc3ccccc3)ccc2F)cc1OC (stereo not drawn)	/	/	15%	/	-36%	-19%
CN(C)c1ccc(C(=O)N2CCCC(CCC(=O)N3CCN(c4ccccn4)CC3)C2)cc1 (stereo not drawn)	?	/	0%	-38%	-24%	9%
COc1ccc(N2CCN(C(CNS(=O)(=O)c3c(C)cc(C)cc3C)c3ccco3)CC2)cc1 (stereo not drawn)	7.1µM*	/	-22%	32µM*	22µM*	/
Cc1ccccc1-c1nc(CS(=O)CC(=O)NCc2ccccc2)c(C)o1 (stereo not drawn)	50µM*	/	19%	-16%	-29%	5%
CCc1ccc(NC(=O)C2CCCN(c3nn4cc(-c5ccc(OC)cc5)nc4s3)C2)cc1 (stereo not drawn)	?	/	-5%	0%	-11%	/
Cc1ccc(S(=O)(=O)NCC(NCc2ccc(F)cc2)c2ccccc2)cc1 (stereo not drawn)	14%	9%	48%	-3%	0%	/
COc1ccc(C2C(=O)NN=C2C)cc1 (stereo not drawn)	/	/	20%	/	-6%	/
Cc1ccccc1Cc1c(C)nc2nc(SCC(=O)N(C)c3ccccc3)nn2c1C	-26%[59 µM]	/	21%	-14%	-22%	/
Cc1ccccc1C(=O)NNC(=O)C1CC(=O)N(Cc2ccccc2)C1 (stereo not drawn)	-4%	2%	40%	4%	-3%	/
CCN1CCN(C(=S)c2ccc([N+](=O)[O-])cc2)CC1	10µM*	2%	-34%	4%	?	13µM*

Screens deposited in PubChem BioAssay by National Center for Advancing Translational Sciences (NCATS).
